The text below walks through data of PubChem BioAssay (NCATS).

A short description of assay [1]: Nrf2 qHTS screen for inhibitors: Validation (AID 493153; active = well fitted inhibition curve with a large enough effect in the main read-out, with a control signal flat, not every such curve was filed as active). The note with it: Potency: luciferase luminescence; viability change: measured here: cytotoxicity max response. In a few lines:
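A549 cells carrying ARE-firefly luciferase reporter, 5000 cells/well in 5% FBS OPTI-MEM, treated with compound over a concentration series for 18-24 h at 37 C. Luciferase luminescence gave Nrf2 activity; CellTiter-Fluor fluorescence gave viability.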

The nature of assay [2]: qHTS for Inhibitors of Cell Surface uPA Generation: Validation Assay (AID 493164). Also: 0% is about no effect. In a few lines:
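RAW 264.7 cells (4000/well) were plated overnight, then exposed for 18 h at 37 C, 5% CO2 to compounds in a 7-point 1:5 titration (2.45 nM–38.3 uM final). Intracellular ATP was read by ATP-Lite luminescence.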
On the technique in general: Quantitative high-throughput screening tests each substance at several concentrations.

In assay [3] the target is Galactokinase (Homo sapiens) (UniProt P51570). Put plainly: qHTS Validation Assay for Inhibitors of Human Galactokinase (GALK) (AID 493189). Also: 0% is about no effect. The gist of the method:
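GALK (5 nM) with 35 uM ATP and 100 uM galactose in HEPES pH 8.0 with MgCl2, NaCl, DTT and BSA. Reaction ran 1 h at room temperature. Residual ATP read by Kinase-Glo Plus luminescence.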

Assay [4] deals with Peptidyl-prolyl cis-trans isomerase NIMA-interacting 1 (Homo sapiens) (UniProt Q13526). The assay can be described thus: qHTS Validation Assay to Find Inhibitors of Pin1 (AID 504536; active = well fitted inhibition curve with a large enough effect in the polarisation, with a control signal flat, not every such curve was filed as active; the % refers to the polarisation;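 also: 0% = full Pin1 enzyme wells and -100% = no-enzyme wells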). The gist of the method:
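Fluorescence polarization competition: compounds (titration) displace HiFluor-488-labeled Pin1-1b peptide from Pin1 (0.3 uM final) in pH 7.5 HEPES buffer with DTT, 10 min at room temperature; %Activity normalized to no-enzyme wells, curves fitted.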

Assay [5] has as its target Phosphoglycerate kinase, glycosomal (Trypanosoma brucei brucei) (UniProt P07378). Put plainly: qHTS Validation Assay to Find Inhibitors of Phosphoglycerate Kinase (AID 504547).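 Also: control wells lack PGK and mark full inhibition.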 The gist of the method:
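Substrate/PGK mix plus compound; reaction started with GAPDH (100nM final) to form 1,3-BPG; 60 min RT; Kinase-Glo Plus 10 min; luminescence. TEA 100mM pH 7.6, MgCl2 5mM, Tween-20 0.01%.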

For assay [6], the target named is phosphoglycerate mutase (Leishmania major) (UniProt Q4Q090). The assay can be described thus: qHTS Validation Assay to Find Inhibitors of Phosphoglycerate Mutase (AID 504548). Also: series mostly up to about 58 µM; % is scaled to controls: 0 for no effect and ±100 for the full control effect. The gist of the method:
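Luminescent end-point read-out via Kinase-GloPlus after a 10-minute development. Reaction: 1.25nM Leishmania major PGAM with substrate and compound, 45 minutes at room temperature in TEA buffer (pH 7.6) with MgCl2 and Tween-20.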

Assay [7] can be described thus: Inducers of the Endoplasmic Reticulum Stress Response (ERSR) in human glioma: Validation (AID 504836). Also: 0% is about no effect. In a few lines: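 Stably transfected U87-MG human glioma cells carrying a GRP78-based luminescent sensor were seeded at 1000 cells/well, pin-dosed with compounds and incubated 16 h. Luciferase reagent was then added, and end-point luminescence was read after 10 min at room temperature.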

The nature of assay [8]: qHTS for Inhibitors of ATXN expression: Validation of Cytotoxic Assay (AID 588349). Also: potency is read from the fitted curve at half-maximal effect. In a few lines: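 HEK293 cells treated with titrated compound for 72 hr at 37 degrees C; viability read as intracellular ATP by CellTiter Glo luminescence.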
The target in assay [9] is DNA dC->dU-editing enzyme APOBEC-3G (Homo sapiens) (UniProt Q9HC16). Put plainly: qHTS for inhibitors of Vif-A3G interactions: Validation (AID 588379). Also: 0% is about no effect. The gist of the method: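 HeLa cells stably expressing Vif and A3G-eYFP, 700 cells/well, incubated overnight at 37 deg C, then exposed to compound overnight at 37 deg C. Inhibition of Vif-mediated degradation read as increased yellow fluorescence (Ex 488/Em 500-530) by laser-scanning cytometry.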
Chain of DNA dC->dU-editing enzyme APOBEC-3G (Homo sapiens) (Q9HC16 whole entry, looked up): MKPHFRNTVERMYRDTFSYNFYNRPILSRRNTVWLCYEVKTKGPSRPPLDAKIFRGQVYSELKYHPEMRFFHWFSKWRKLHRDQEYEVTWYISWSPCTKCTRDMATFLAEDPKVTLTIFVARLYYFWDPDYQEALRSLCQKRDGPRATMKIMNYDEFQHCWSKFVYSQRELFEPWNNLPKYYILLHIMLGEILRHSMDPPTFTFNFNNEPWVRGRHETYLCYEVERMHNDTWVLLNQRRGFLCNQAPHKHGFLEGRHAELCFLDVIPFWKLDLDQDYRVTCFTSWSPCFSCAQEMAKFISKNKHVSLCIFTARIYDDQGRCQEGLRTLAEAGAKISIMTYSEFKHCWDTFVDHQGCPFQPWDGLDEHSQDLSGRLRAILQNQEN

Assay [10] has as its target Ubiquitin carboxyl-terminal hydrolase 1 (Homo sapiens) (UniProt O94782). Put plainly: Inhibitors of USP1/UAF1: Pilot qHTS (AID 504865).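 Also: rhodamine fluorescence freed from ubiquitin-rhodamine substrate followed over time; top concentration of the series differs between compounds; % is scaled to controls: 0 for no effect and ±100 for the full control effect; nearly all actives have a fitted effect of over 35% in size.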 The gist of the method: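 USP1/UAF1 complex at 1 nM preincubated 15 min at room temperature with compound, then Ub-Rho substrate added at 150 nM final. Fluorescence (480/540 nm) read kinetically in 50 mM HEPES pH 7.8, 0.5 mM EDTA, 1 mM TCEP, 0.1 mg/ml BSA, 0.01% Tween-20.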

The target in assay [11] is Estrogen receptor (Homo sapiens) (UniProt P03372). Put plainly: qHTS assay for small molecule antagonists of estrogen receptor alpha signaling (AID 588513; active = well fitted curve in the direction sought with a large enough effect in the signal ratio, with a control signal flat, not every such curve was filed as active; the % refers to the signal ratio; also: % is scaled to controls: 0 for no effect and ±100 for the full control effect). The gist of the method:
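ER-alpha-UAS-bla GripTite HEK 293 cells in 2% charcoal/dextran-treated FBS medium; compounds titrated (1:2, duplicate), then stimulated with 0.5 nM 17-beta-estradiol for 18 h at 37C. CCF4 beta-lactamase fluorescence; Hill-fit IC50 and efficacy.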

The target is the same in assay [12]. Put plainly: qHTS assay for small molecule agonists of estrogen receptor alpha signaling (AID 588514; calls by dose curve;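 also: 0% = vehicle only and 100% = reference agonist; nearly all actives have a fitted effect of over 70% in size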). In a few lines:
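ER-alpha-UAS-bla GripTite HEK293 cells, 5000/well in 2% charcoal/dextran-stripped FBS medium, treated with compound titrations 18 h at 37 C. CCF4 beta-lactamase read by fluorescence after 2 h RT; normalised to 20 nM 17-beta-estradiol (100%) and DMSO (0%), Hill fit for EC50 and efficacy.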

Assay [13] addresses Bile acid receptor (Homo sapiens) (UniProt Q96RI1). Put plainly: qHTS assay for small molecule antagonists of farnesoid X receptor signaling (AID 588526; calls by dose curve; also: % is scaled to controls: 0 for no effect and ±100 for the full control effect). In a few lines: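 Concentration-response titrations were fitted to the Hill equation for half-maximal inhibition and maximal response, with data normalised to 50 uM chenodeoxycholic acid and DMSO control wells. Cells: FXR-UAS-bla HEK293T, dialyzed FBS.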

For assay [14] the target is unchanged. Put plainly: qHTS assay for small molecule agonists of farnesoid X receptor signaling (AID 588527; calls by dose curve;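 also: series mostly up to about 77 µM; 0% = vehicle basal and 100% = reference agonist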). The settings on record: HEK293T FXR-UAS-bla, beta-lactamase ratio, 16 h; stronger effect = higher value. In a few lines:
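Read-out: beta-lactamase reporter fluorescence with CCF4 substrate in GeneBLAzer FXR-UAS-bla HEK293T cells, after 16 h compound exposure at 37 C. Response scaled between DMSO basal (0%) and chenodeoxycholic acid at 100 uM (100%).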

In assay [15] the target is Glucocorticoid receptor (Homo sapiens) (UniProt P04150). The assay can be described thus: qHTS assay for small molecule agonists of glucocorticoid receptor signaling (AID 588532; active = well fitted curve in the direction sought with a large enough effect in the signal ratio, with a control signal flat; the % refers to the signal ratio;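 also: 100% = dexamethasone at 0.1 µM and 0% = DMSO only wells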). The note with it: HeLa MMTV-bla, beta-lactamase ratio, agonist, 18 h; stronger effect = higher value; percent of dexamethasone control, DMSO zero. In a few lines:
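MMTV-bla HeLa, beta-lactamase reporter; medium with 1% charcoal/dextran-stripped FBS; cpds up to 92 uM, 18 h, 37 C; CCF4 readout 460/530 nm; Hill fit → EC50, efficacy vs 0.1 uM dexamethasone = 100%.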

Assay [16] has the same target. Put plainly: qHTS assay for small molecule antagonists of glucocorticoid receptor signaling (AID 588533; active = well fitted inhibition curve with a large enough effect in the signal ratio, with a control signal flat, not every such curve was filed as active; the % refers to the signal ratio;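 also: cells stimulated with 2 nM dexamethasone as agonist; % is scaled to controls: 0 for no effect and ±100 for the full control effect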). The gist of the method: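 Antagonist-mode qHTS: compound titrations added to GRE-bla HeLa cells, then dexamethasone 2 nM final; 18 h, 37 C. CCF4 FRET fluorescence normalized to dexamethasone and DMSO; IC50 from Hill fit.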
The target of assay [17] is Peroxisome proliferator-activated receptor delta (Homo sapiens) (UniProt Q03181). The assay can be described thus: qHTS assay for small molecule agonists of peroxisome proliferator-activated receptor delta signaling (AID 588534; calls by dose curve;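 also: 0% = DMSO basal wells and 100% = positive control agonist at 10 µM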). The gist of the method:
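Cells carrying a PPAR-delta beta-lactamase reporter were treated with compounds for 18 h at 37 °C in agonist mode. CCF4 fluorescence was read after 2 h; EC50 and efficacy from Hill fits.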

Assay [18] in a line: qHTS assay for small molecule antagonists of peroxisome proliferator-activated receptor delta signaling (AID 588535).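 Also: cells co-treated with a PPAR-delta agonist as stimulator during compound exposure.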 The note with it: HEK293T PPARd-UAS-bla, beta-lactamase FRET ratio, 18 h; 460 nm channel. The gist of the method: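 Reporter: UAS-bla under PPAR-delta response element, HEK293T host. Medium: 2% charcoal/dextran FBS. Dosing: titration, 18 hrs, 37 C. Detection: CCF4, 2 hrs RT, 405 ex/460 and 530 em.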

“And” between values parts separate entries of the source, which are not always exact repeats. Equal values may be shown once. Records with an inconclusive call do not appear. The source made the active and inactive calls. Unless noted, calls follow the shape of the dose curve; as a rule, active = well fitted curve in the direction sought with a large enough effect; inconclusive = small, poorly fitted or top-dose-only effect, or another doubt; inactive = no such curve, though single readings can be large; an effect the other way counts as inactive or inconclusive.

Chain of Galactokinase (Homo sapiens) (P51570 whole entry, looked up): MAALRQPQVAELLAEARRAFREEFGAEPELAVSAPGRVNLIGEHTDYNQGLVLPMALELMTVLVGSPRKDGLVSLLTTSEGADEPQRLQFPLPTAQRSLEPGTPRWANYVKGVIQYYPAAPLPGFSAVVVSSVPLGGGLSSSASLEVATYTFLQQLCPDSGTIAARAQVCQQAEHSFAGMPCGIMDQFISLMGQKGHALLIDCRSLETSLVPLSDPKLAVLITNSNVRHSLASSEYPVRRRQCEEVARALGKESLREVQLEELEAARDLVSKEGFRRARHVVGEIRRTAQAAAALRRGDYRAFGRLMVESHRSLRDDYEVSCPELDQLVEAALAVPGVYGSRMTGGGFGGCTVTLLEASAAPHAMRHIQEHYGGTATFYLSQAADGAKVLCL
Chain of Phosphoglycerate kinase, glycosomal (Trypanosoma brucei brucei) (P07378 whole entry, looked up): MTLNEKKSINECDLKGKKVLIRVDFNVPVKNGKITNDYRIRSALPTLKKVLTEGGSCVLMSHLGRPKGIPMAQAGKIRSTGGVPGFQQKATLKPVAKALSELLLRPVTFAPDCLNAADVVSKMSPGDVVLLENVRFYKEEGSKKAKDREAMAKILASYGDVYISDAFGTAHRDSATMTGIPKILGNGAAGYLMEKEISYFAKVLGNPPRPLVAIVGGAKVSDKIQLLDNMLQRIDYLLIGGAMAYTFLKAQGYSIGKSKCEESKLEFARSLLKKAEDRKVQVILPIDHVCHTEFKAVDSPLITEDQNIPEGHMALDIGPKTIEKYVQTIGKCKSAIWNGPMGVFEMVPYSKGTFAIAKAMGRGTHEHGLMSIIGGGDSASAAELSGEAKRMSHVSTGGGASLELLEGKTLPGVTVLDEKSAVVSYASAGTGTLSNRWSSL
Chain of Peptidyl-prolyl cis-trans isomerase NIMA-interacting 1 (Homo sapiens) (Q13526 whole entry, looked up): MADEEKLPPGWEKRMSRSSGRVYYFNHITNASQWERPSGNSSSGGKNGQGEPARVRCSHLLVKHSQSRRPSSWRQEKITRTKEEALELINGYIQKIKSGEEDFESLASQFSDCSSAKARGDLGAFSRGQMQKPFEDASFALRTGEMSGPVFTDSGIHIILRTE
Chain of Ubiquitin carboxyl-terminal hydrolase 1 (Homo sapiens) (O94782 whole entry, looked up): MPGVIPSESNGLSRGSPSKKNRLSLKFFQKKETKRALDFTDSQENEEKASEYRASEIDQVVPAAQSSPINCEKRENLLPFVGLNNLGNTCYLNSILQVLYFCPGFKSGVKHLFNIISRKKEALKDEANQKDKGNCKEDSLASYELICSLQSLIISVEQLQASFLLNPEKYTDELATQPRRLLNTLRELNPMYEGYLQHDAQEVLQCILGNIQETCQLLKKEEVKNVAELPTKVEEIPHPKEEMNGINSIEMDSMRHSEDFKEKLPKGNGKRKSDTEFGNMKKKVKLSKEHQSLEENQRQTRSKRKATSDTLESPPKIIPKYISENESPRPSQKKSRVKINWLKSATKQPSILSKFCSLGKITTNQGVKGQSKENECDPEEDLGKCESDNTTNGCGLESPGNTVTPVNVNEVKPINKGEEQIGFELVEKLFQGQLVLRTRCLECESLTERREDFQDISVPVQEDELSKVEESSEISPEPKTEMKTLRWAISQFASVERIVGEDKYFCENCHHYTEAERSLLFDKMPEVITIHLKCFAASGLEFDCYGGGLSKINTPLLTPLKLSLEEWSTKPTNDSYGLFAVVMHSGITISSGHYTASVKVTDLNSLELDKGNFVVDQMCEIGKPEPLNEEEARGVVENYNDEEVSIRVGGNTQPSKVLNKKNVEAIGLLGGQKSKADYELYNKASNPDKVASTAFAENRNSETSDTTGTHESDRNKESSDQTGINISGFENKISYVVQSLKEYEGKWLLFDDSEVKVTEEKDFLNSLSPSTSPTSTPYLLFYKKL
Chain of phosphoglycerate mutase (Leishmania major) (Q4Q090 1-553): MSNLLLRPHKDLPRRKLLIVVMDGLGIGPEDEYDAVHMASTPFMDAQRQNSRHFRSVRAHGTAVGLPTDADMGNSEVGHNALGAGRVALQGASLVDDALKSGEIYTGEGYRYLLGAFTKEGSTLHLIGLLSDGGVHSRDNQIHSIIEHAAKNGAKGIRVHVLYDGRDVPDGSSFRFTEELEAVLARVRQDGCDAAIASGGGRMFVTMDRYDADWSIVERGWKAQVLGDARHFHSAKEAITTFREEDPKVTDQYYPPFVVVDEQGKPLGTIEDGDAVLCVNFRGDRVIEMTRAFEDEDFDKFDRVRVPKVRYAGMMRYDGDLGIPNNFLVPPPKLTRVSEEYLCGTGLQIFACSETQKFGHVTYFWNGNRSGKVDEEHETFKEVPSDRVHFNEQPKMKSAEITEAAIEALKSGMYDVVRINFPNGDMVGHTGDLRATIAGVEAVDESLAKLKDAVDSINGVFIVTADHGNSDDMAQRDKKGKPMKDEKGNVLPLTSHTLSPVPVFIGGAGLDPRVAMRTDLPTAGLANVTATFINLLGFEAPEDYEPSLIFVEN
Chain of Bile acid receptor (Homo sapiens) (Q96RI1 whole entry, looked up): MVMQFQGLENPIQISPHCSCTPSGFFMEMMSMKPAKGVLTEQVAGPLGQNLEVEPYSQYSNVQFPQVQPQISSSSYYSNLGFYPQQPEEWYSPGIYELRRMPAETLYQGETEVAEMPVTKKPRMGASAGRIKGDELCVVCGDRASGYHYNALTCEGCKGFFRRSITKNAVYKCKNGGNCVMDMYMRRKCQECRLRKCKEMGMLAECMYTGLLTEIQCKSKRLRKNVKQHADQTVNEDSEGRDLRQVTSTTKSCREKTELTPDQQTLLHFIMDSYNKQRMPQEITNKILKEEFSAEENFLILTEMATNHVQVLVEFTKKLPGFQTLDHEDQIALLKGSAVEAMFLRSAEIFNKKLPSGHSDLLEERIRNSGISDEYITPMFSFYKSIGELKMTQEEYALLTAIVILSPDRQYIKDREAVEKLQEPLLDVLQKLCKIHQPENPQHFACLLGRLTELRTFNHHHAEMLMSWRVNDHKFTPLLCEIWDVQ
Chain of Estrogen receptor (Homo sapiens) (P03372 whole entry, looked up): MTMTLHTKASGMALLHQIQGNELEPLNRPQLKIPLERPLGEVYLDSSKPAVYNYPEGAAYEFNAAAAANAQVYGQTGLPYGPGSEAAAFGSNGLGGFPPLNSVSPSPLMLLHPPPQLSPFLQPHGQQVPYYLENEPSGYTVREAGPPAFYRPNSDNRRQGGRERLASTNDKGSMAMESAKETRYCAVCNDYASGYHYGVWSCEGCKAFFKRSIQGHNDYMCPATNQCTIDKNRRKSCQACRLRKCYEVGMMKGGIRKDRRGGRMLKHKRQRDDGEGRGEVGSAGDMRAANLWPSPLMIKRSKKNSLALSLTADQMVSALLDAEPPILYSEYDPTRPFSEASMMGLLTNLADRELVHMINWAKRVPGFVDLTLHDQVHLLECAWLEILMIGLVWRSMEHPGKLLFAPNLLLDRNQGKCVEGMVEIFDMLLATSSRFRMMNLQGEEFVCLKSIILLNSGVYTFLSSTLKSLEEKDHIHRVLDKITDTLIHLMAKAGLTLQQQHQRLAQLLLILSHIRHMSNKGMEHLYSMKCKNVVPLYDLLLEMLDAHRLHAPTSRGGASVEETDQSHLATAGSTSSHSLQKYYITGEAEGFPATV
Chain of Glucocorticoid receptor (Homo sapiens) (P04150 whole entry, looked up): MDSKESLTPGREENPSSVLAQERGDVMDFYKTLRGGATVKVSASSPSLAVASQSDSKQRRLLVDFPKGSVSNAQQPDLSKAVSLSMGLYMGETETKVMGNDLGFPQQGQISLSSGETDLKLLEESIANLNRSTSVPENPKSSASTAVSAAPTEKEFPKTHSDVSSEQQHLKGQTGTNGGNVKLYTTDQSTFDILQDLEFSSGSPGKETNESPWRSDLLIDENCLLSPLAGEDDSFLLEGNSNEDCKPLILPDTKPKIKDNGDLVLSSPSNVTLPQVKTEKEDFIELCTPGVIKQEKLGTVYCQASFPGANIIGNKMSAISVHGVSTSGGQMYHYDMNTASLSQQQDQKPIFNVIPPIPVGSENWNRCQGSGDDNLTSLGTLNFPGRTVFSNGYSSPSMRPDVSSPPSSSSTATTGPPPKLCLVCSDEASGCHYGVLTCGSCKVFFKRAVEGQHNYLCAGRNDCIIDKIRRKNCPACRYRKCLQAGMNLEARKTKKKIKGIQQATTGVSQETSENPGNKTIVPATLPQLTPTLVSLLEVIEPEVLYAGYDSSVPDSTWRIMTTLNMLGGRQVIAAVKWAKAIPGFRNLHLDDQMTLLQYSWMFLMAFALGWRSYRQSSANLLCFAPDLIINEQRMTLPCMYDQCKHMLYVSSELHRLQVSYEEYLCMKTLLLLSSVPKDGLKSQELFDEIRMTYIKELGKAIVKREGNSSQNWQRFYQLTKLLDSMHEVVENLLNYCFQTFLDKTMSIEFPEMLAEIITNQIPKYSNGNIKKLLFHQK

In the case of `NCC1(CC(=O)O)CCCCC1`, the Potency result in assay [1], in assay [4], in [5] and in assay [8] was “inactive” throughout. Further, the viability change in assay [1] was 10.1%. The result in assay [2], in assay [3], in assay [6], in assay [7] and in [9] was inactive.

In the case of `Cc1cccc(C)c1NC1=NCCCS1`, the Potency entry in assay [1], in assay [4], in [5] and in [8] was “inactive” in each case. For the same compound, the viability change in assay [1] was -1.16%. Further, the call in [2], in [3], in assay [6] and in assay [7] was inactive.

Turning to `CCCN1CCC[C@@H]2Cc3[nH]ncc3C[C@H]21`, the Potency entry in assay [1], in assay [4], in [5] and in assay [8] was “inactive” in each case. In addition, in assay [1], the viability change was 1.53% and 0.366%. For the same compound, the result in assay [2], in assay [6], in assay [7] and in [9] was inactive.

Take `Cc1cccc(C)c1NC(=O)CN1CCCC1=O`: the Potency entry in assay [1], in [5], in assay [10] and in assay [8] was “inactive” throughout. Besides, the viability change in assay [1] was -4.1%. Moreover, the call in [2] and in assay [6] was inactive.

As for `COc1ccccc1N1CCNCC1`, the Potency entry in assay [1], in [4], in assay [5], in assay [10] and in [8] was “inactive” each time. In assay [1], the viability change was determined as 10.4%. The outcome in assay [2], in assay [3], in assay [6] and in assay [7] was inactive.

Regarding `CC[C@@H](CO)NC(=O)[C@@H]1C=C2c3cccc4[nH]cc(c34)C[C@H]2N(C)C1`, the Potency entry in assay [1], in assay [5] and in assay [8] was “inactive” each time. The viability change in assay [1] was -12.7%. The compound was called inactive in assay [2], in assay [6] and in assay [7].

In the case of `O=C1NCN(c2ccccc2)C12CCN(CC1COc3ccccc3O1)CC2` (configuration not stated), the Potency entry in [1], in assay [4], in assay [5] and in assay [8] was “inactive” each time. The viability change in assay [1] was determined as 1.49%. For the same compound, the call in assay [2], in assay [3], in assay [6] and in assay [7] was inactive.

For the compound `CCC1(C2=NCCN2)Cc2ccccc2O1` (configuration not stated), the Potency result in [1], in [4], in [5], in assay [10] and in [8] was “inactive” in each case. For the same compound, the viability change in [1] amounted to 1.87%. Also, the outcome in assay [2], in assay [3] and in [6] was inactive.

`Cc1ccc(S(=O)(=O)N[C@@H](CCCCN)C(=O)CCl)cc1`: the Potency result in assay [1], in [4] and in assay [5] was “inactive” throughout. In addition, in [1], the viability change was -2.81%. Moreover, the outcome in assay [3], in assay [6] and in [7] was inactive.

Turning to `CC(CCc1ccccc1)NC(C)C(O)c1ccc(O)cc1` (configuration not stated), the Potency entry in assay [1], in [4], in assay [5] and in assay [10] was “inactive” in each case. Moreover, the viability change in [1] is -10.8%. Also, the call in [2], in assay [3], in assay [6] and in [7] was inactive.

As for `Fc1ccc(C(OCCN2CCN(CCCc3ccccc3)CC2)c2ccc(F)cc2)cc1`, the compound was classed as inactive in assay [2], in assay [3], in [6], in assay [7] and in [9]. For the same compound, the Potency entry in [4] and in assay [5] was “inactive” throughout. For the same compound, in [8], the Potency was 35.5 µM (active).

Take `CNCC(O)c1ccc(O)cc1` (configuration not stated): the Potency entry in assay [1], in assay [4], in [5], in assay [10], in assay [8] and in assay [12] was “inactive” throughout. In addition, the Potency result in assay [13] and in [16] was “inactive” throughout. Further, the viability change in [1] was -6.1%. The result in [2], in assay [3], in [6], in [7], in assay [11] and in assay [17] was inactive. The values for the activation in assay [14] and in [15] were -1.79% (inactive) and 9.17% (inactive), respectively. In addition, the max response in assay [18] was -16.7%.
